These results are taken from PubChem BioAssay (NCI).

“And” between values parts separate entries of the source, which are not always exact repeats. Equal entries are not always repeated. About 83,000 compounds went through this panel and 20% of them were active in at least one assay; those are over-represented in the sample as a whole.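 The endpoint reported here, percent growth, reads 100 for growth as untreated, 0 for no net growth and -100 for all cells dead.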 Values without a mark were called inactive. The source made the active and inactive calls. How the source made its calls: active means growth percent below 10; inactive means the rest.

This experiment concerns MDA-MB-468 breast. The experiment is described as follows: NCI-60 one-dose screen, 48 h (100 = growth as untreated, 0 = no growth, -100 = all killed). To be noted: 10 µM unless noted.
For `C/C(=N\OC(=O)Nc1cccc(Cl)c1)c1ccccc1`, the growth was 75.1%. `COc1ccc2nc3cc(Cl)ccc3c(NCCCCCN3CCCCC3)c2c1`: the growth was -53.3% (active).

Consider `CC(=O)c1c(C)[nH]c(-c2nc3ccc(N4CCN(C)CC4)cc3[nH]2)c1-c1ccc(N(C)C)cc1`, for which the growth is 21%. Turning to `CC[C@@]1(OC(=O)CN(C)C)C(=O)OCc2c1cc1n(c2=O)Cc2cc3c(N)cccc3nc2-1`, the growth is -66.4% (active).

In the case of `C[n+]1cc2cc3c(cc2c2ccccc21)OCO3`, the growth is -21.2% (active).

On to `c1ccc2c(-c3nc(-c4c[nH]c5ccncc45)cs3)c[nH]c2c1`, for which the growth was -9.84% (active). Turning to `Cc1c(C(C)(C)C)cc(C(C)(C)C)c2c1CN(C)CO2`, the growth was 122%. In the case of `Cc1cc(C2(c3ccc(O)c(C)c3)OS(=O)(=O)c3ccccc32)ccc1O`, the growth is 98.9%. For the compound `COc1c(C2CC(=O)Nc3c2cnn3Cc2ccco2)cc2c(c1OC)OCO2` (stereo not given), the growth is 16.2%. Turning to `Fc1ccc(-c2cn3c(nc4ccccc43)c(-c3ccccc3)n2)cc1`, the growth was 82.8%. For `CCCCCCc1cc2cc(-c3nc4ccccc4[nH]3)c(=Nc3ccccc3C)oc2cc1O` the value was -5.99% (active); for `O=C1C(Cl)=C(NCc2ccco2)C(=O)c2ccccc21`, 25%.

On to `CC(=O)Cc1nsc(NC(=O)c2cc(-c3cc(Cl)cc(Cl)c3)oc2C)n1`, for which the growth is 97.6%. Under `CCOC(=O)N/N=C/c1ccc(OC)c(OC)c1` stands 97.6%; under `CCCOC(=O)c1nc(N(CC2CCCCC2)C(=O)NC)sc1/N=C/c1ccccc1`, -18.8% (active). Turning to `FC(F)(F)c1cccc(-c2cn3c(ccc4ccccc43)n2)c1`, the growth is 104%.

As for `NC(=O)C1(Nc2ccc(Br)cc2)CCCC1`, the growth was 101%. `COc1ccc(-n2[nH]c3c(cnc4ccccc43)c2=O)cc1`: the growth was 108% and 99.5%. As for `COc1ccccc1C(=O)NC(=S)Nc1ccc(-c2nc3ccccc3[nH]2)cc1`, the growth was 75.1%. As to `O=C(c1cccc(F)c1)n1ccc2cc(NC(=S)Nc3cccnc3)ccc21`, the growth was 91.9%.

Turning to `O=C(N/N=C/c1ccc(O)cc1O)c1cccnc1`, the growth was 6.57% (active). `COc1cc(-c2cc(/C=C/C(=O)c3ccc4c(c3)OCO4)[nH]n2)cc(OC)c1OC`: the growth was -4.54% (active).

Regarding `CC[Si](CC)(CC)OC1[C@@H](O[Si](CC)(CC)CC)[C@@H](CNC(=O)NC)O[C@H]1n1cnc2c(NC(=O)Nc3ccccc3)ncnc21` (stereo not given in full), the growth was 97.5%. For `N=C(N)c1ccc(-c2ccc(-c3cccs3)o2)cc1`, the growth is -40.5% (active).

In the case of `COc1cc(C2CC(c3ccc(Nc4nc(NCCO)nc(NCCO)n4)cc3)=NN2c2cc(Cl)cc(Cl)c2)cc(OC)c1OC` (stereo not given), the growth was -9.24% (active). `CCCCCCCCCCCCCCCCn1cc[n+](C)c1`: the growth was -79% (active).

Regarding `O=S(=O)(c1ccc(OCCO)cc1)c1ccc(OCCO)cc1`, the growth is 101%. For the compound `COc1cc(/C=C2\C(=O)N(CC(O)COc3cc(O)c4c(=O)cc(-c5ccccc5)oc4c3)c3ccccc32)cc(OC)c1O` (stereo not given), the growth was 74.3%. Take `Oc1cccc(CNC2CCCCC2)c1`: the growth is 113%. For `Nc1nc2ccc(-c3nc4ccc5[nH]ncc5c4c4c3CCC4)cc2s1`, the growth is -5.96% (active). Under `O=S(=O)(NCCCNc1nccc(-c2[nH]c(-c3ccccc3)nc2-c2ccc(F)c(O)c2)n1)c1cccc2ccccc12` stands 48.8%; under `O=C(NNc1nc2cc(F)ccc2n2cccc12)c1ccncn1`, -15.2% (active). With `O=C(COc1ccc(C2SCC(=O)N2c2ccc(F)cc2)cc1)c1ccccc1` (stereo not given), the growth is 89.1%. With `COc1ccc2sc3c(NCCCNCCO)nc4ccccc4c3c(=O)c2c1`, the growth was 30.9%. For the compound `COc1cccc(C2=NN3C(C2)c2cc(Br)cc(OC)c2OC32CCN(Cc3ccccc3)CC2)c1` (stereo not given), the growth was 96.4%.

Take `COC(=O)[C@H]1CCCN1C[C@@H](O)CN1C(=O)/C(=C\c2cc(OC)c(OC)c(OC)c2)c2ccccc21`: the growth is 111%.

As for `COc1cc(/C=C2\SC(=S)N(/C=C/c3nc4ccccc4[nH]c3=O)C2=O)cc(OC)c1OC`, the growth was 81.2%. Consider `Cc1ccc(C(=O)/C(=C\c2ccc([N+](=O)[O-])cc2)S(=O)Cc2ccc(Cl)cc2)cc1` (stereo not given), for which the growth is 24.3%.

With `CN1CCN(c2ccc(Nc3nc(NCCCNS(=O)(=O)c4cccc(F)c4)c4sccc4n3)cc2)CC1`, the growth is -5.96% (active). For `N#CCc1ccc([N+](=O)[O-])cc1`, the growth is 96.8%.
